This note sets out measurements from PubChem BioAssay.

Structures are written as SMILES. Active and inactive are the calls of the source.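 The calls were made as follows: active = inhibition of the reporter signal at or above 50%; inactive = inhibition below 50%.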

This test in a line: inhibitors of poly I:C-induced TLR3 signaling, primary screen, cell-based, poly I:C stimulus, luciferase, 10K MLSCN set (AID 602277). The settings on record: HEK293-TLR3 RL24 IRF3 luciferase reporter, at 10 µM, hits give high values.
On to `CN(C)S(=O)(=O)c1ccc(C(=O)N2CCCC2c2nc3ccccc3s2)cc1` (stereo not given), for which the inhibition (as a rule, the drop in the measured response relative to a control, in per cent) was -7.19% (inactive).

As for `CC1=C(C(=O)OC(C)C)C(C2CC=CCC2)NC(=O)N1` (stereo not given), the inhibition is 9.1% (inactive).

With `COc1ccc(OC)c(C2CC(=O)NC(SC)=C2C#N)c1` (stereo not given), the inhibition is 29% (inactive).

As to `CC1(C(=O)NC2CCCCC2)CCC(=O)N1Cc1cccs1` (stereo not given), the inhibition was 12.6% (inactive).

As to `NC(=O)c1c(NC(=O)Cc2cccs2)sc2c1CCC2`, the inhibition is -35.7% (inactive).

Regarding `CC(=O)Nc1cccc(NC(=O)C2CCCN2C(=O)Nc2ccc(C)cc2)c1` (stereo not given), the inhibition is 20.3% (inactive).

`COc1ccc2[nH]c(=O)c(CN(CCO)S(=O)(=O)c3ccc4c(c3)OCCO4)cc2c1`: the inhibition is 11.8% (inactive).

With `Cn1c(=O)c2c(nc(NCC3CCCO3)n2C)n(C)c1=O` (stereo not given), the inhibition is 6.02% (inactive).

With `COc1cccc(-c2csc3nc[nH]c(=O)c23)c1`, the inhibition is 2.24% (inactive).

For the compound `COC(=O)Cn1c2ccccc2c2nc(C)sc21`, the inhibition was -8.31% (inactive).

Take `CCOC(=O)c1ccc(-n2c(C)nc3c(cnn3-c3ccccc3C)c2=O)cc1`: the inhibition was 3.65% (inactive).

With `Cc1ccc(S(=O)(=O)C2(C(=O)Nc3cccnc3)CC2)cc1`, the inhibition was 28.7% (inactive).

Consider `CC(=O)N1CCN(S(=O)(=O)c2ccc(S(=O)(=O)NC3CC3)cc2)CC1`, for which the inhibition is 18% (inactive).

For the compound `COc1ccc(CCNc2oc(-c3ccccc3OC)nc2C#N)cc1`, the inhibition was 12.4% (inactive).

Turning to `COc1ccc(-n2c(Cc3cccn3C)nnc2SCC(=O)Nc2cccc(Cl)c2)cc1`, the inhibition was 19.5% (inactive).

In the case of `COc1ccc(OC)c(-n2nnnc2SCC(=O)NCc2ccc3c(c2)OCO3)c1`, the inhibition was -14.2% (inactive).

Regarding `CC1CCc2nn(CC(=O)NCc3ccc(F)cc3)cc2C1` (stereo not given), the inhibition was 20.2% (inactive).

With `CC1CN(C2CCCCC2)c2nc3c(c(=O)[nH]c(=O)n3C)n2C1` (stereo not given), the inhibition was 40.3% (inactive).

Regarding `Cc1ccc(Nc2nc(Oc3ccc(=O)[nH]n3)nc(N(C)C)n2)cc1`, the inhibition was 11.8% (inactive).

Turning to `O=C(Nc1ccc(F)cc1)N(Cc1ccco1)Cc1cc2cc3c(cc2[nH]c1=O)OCO3`, the inhibition was -15.6% (inactive).

Turning to `COc1cccc(C(=O)Nc2c(C(N)=O)oc3ccccc23)c1`, the inhibition was 25.5% (inactive).

On to `O=C(C1CCCN1S(=O)(=O)c1cccc2cccnc12)N1CCn2c1nc1ccccc12` (stereo not given), for which the inhibition is 21.7% (inactive).

`O=C(NCCSCc1ccco1)Nc1cccc(Cl)c1`: the inhibition is -54.8% (inactive).

For `CC(=O)Nc1nc2c(c3c1c(=O)oc1ccccc13)CC(C)CC2` (stereo not given), the inhibition was 32.3% (inactive).

As to `O=c1/c(=C/c2ccco2)sc2nc(-c3ccccc3Br)nn12`, the inhibition was 18.1% (inactive).

Regarding `CCOC(=O)Cn1c(S(=O)(=O)Cc2ccccc2)nc2ccccc21`, the inhibition was 30.4% (inactive).

Consider `CCn1c(SCC(=O)Nc2ccccc2F)nc2c(c1=O)SC(C)C2` (stereo not given), for which the inhibition is 8.8% (inactive).

Take `Nc1cccc2c1C(=O)N(c1ccccc1)C2=O`: the inhibition is -40.4% (inactive).

As for `COCCn1c(=O)[nH]c2cc(C(=O)N3CCN(Cc4ccc5c(c4)OCO5)CC3)ccc2c1=O`, the inhibition was -1.78% (inactive).

With `O=C(Cn1nnc(-c2ccc(S(=O)(=O)N3CCCC3)cc2)n1)NCC1CCCO1` (stereo not given), the inhibition was 15.1% (inactive).

Consider `O=C(CN(Cc1ccco1)C(=O)c1cc(=O)[nH]c2ccccc12)Nc1ccccc1Br`, for which the inhibition is 16.8% (inactive).

Consider `c1nc(NCC2(N3CCOCC3)CCCCC2)c2ccsc2n1`, for which the inhibition is 23.1% (inactive).

In the case of `CC1CCCN(S(=O)(=O)c2ccc(C(=O)Nc3nnc(-c4ccccc4Cl)o3)cc2)C1` (stereo not given), the inhibition is 25.9% (inactive).

Turning to `O=C(OCN1C(=O)c2ccccc2C1=O)c1ccc2c(=O)n3c(nc2c1)CCC3`, the inhibition is 16.5% (inactive).

Consider `Cc1cc(C)n2nc(SCc3nc4ccccc4[nH]3)nc2n1`, for which the inhibition is -34.6% (inactive).

As to `Cc1ccc(S(=O)(=O)NCCSc2nnnn2-c2ccc(C(N)=O)cc2)cc1`, the inhibition was 12.6% (inactive).

`CC1(C)Cc2c(sc3c2c(=N)n(Cc2ccco2)c(=O)n3Cc2ccccc2)CO1`: the inhibition was 23.7% (inactive).

Consider `CC1=C(C(=O)NCc2ccccn2)C2(CCC(C)CC2)OC1=O` (stereo not given), for which the inhibition is 26.9% (inactive).

Take `Cc1nnc(SC(=O)N2c3ccccc3Sc3ccccc32)s1`: the inhibition is 65.9% (active).

For `Cc1ccnc(NC(=O)C2CCCN(S(=O)(=O)c3cnc[nH]3)C2)c1` (stereo not given), the inhibition is 7.28% (inactive).
